# PubChem BioAssay (Tox21)
# Values without a mark were called inactive. Records with an inconclusive call do not appear. A call without a number means that no potency is given here. Calls of active or inactive are those of the source. Calls follow the shape of the dose curve; as a rule, active = well fitted curve in the direction sought with a large enough effect in the repeat runs; inconclusive = weak or mixed curves; inactive = no such curve, though single readings can be large; an effect the other way counts as inactive or inconclusive.
# Legend:
# [1] = Human pregnane X receptor (PXR) small molecule agonists, qHTS cell viability counter screen (AID 1346977); also: nearly all actives have a fitted effect of over 50% in size; also: potency is read from the fitted curve at half-maximal effect
# Method in brief: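 PXR-Luc HepG2 cells (2,000/well, 5% charcoal-stripped FBS) preincubated 5 hr, then exposed to compounds 24 hr at 37 C. Viability read in the same wells by CellTiter-Fluor fluorescence, reagent added at 23 hr, 1 hr incubation.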
# [2] = Caspase-3/7 induction in HepG2 cells by small molecules, qHTS assay (AID 1346978); also: nearly all actives have a fitted effect of over 15% in size
# Method in brief: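 Wild-type HepG2 cells (2,000/well) were settled 5 h at 37 C, 5% CO2, then exposed to compounds in DMSO for 17 h. Caspase-3/7 activity was read by luminescence 30 min after adding Caspase-Glo 3/7 reagent at room temperature.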
# [3] = Caspase-3/7 induction in CHO-K1 cells by small molecules, qHTS cell viability counter screen (AID 1346979); also: nearly all actives have a fitted effect of over 35% in size; also: potency is read from the fitted curve at half-maximal effect
# Method in brief: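 Wild-type CHO-K1 cells (1,500/well) treated with compound after 5 h plating; after 16 h at 37C, viability read as CellTiter-Fluor fluorescence following 1 h reagent incubation, in the same wells as the caspase read.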
# [4] = Caspase-3/7 induction in CHO-K1 cells by small molecules, qHTS assay (AID 1346980); also: nearly all actives have a fitted effect of over 15% in size
# Method in brief: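 Wild-type cells were seeded at 1,500 per well and settled 5 hr at 37 C, 5% CO2, then exposed to DMSO-dissolved compounds for 17 hr. Caspase-Glo 3/7 reagent was added, and luminescence was read after 30min at room temperature.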
# [5] = Caspase-3/7 induction in HepG2 cells by small molecules, qHTS cell viability counter screen (AID 1346981); also: nearly all actives have a fitted effect of over 30% in size; also: potency is read from the fitted curve at half-maximal effect; as to activity change, negative = cytotoxicity: series mostly up to about 92 µM
# Method in brief: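 Wild-type HepG2 cells, 2,000/well, settled 5 hr at 37 C, 5% CO2 before compound addition. Viability read by CellTiter-Fluor fluorescence, reagent added after 16 hr compound exposure, then 1 hr at 37C, in the same wells as the caspase read.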
# [6] = target: Nuclear receptor subfamily 1 group I member 2 (Rattus norvegicus) (UniProt Q9R1A7); experiment: Rat pregnane X receptor (rPXR) activation by small molecules, qHTS assay (AID 1346983); conditions: rPXR luciferase reporter cells, One-Glo luminescence, 24 h; max activation: hits give high values; also: nearly all actives have a fitted effect of over 20% in size
# Method in brief: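 Cell-based rPXR luciferase reporter assay, 2,000 cells per well, rested 5hr at 37 C before compound addition in DMSO, then 24 hr at 37 C. One-Glo reagent was added and luminescence read after 30 min at room temperature.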
# [7] = target: Nuclear receptor subfamily 1 group I member 2 (Homo sapiens) (UniProt O75469); experiment: Human pregnane X receptor (PXR) small molecule agonists, qHTS assay (AID 1346982); also: nearly all actives have a fitted effect of over 35% in size
# Method in brief: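 PXR-Luc HepG2 reporter cells (CYP3A4-driven luciferase) in 5% charcoal-stripped FBS medium, plated 5 h before compound addition, then treated 24 h at 37C. Luciferase read by ONE-Glo luminescence after 30 min at room temperature.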
# [8] = target: Cytochrome P450 2D6 (Homo sapiens) (UniProt P10635); experiment: Cytochrome P450 Family 2 Subfamily D Member 6 (CYP2D6) small molecule antagonists: luciferase reporter qHTS assay (AID 1671196); also: nearly all actives have a fitted effect of over 50% in size; also: potency is read from the fitted curve at half-maximal effect
# Method in brief: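 Cell-free P450-Glo system: CYP2D6 with proluciferin substrate was pre-incubated with compound for 10 min, then reacted with NADPH regeneration for 1 h at room temperature. Luciferin product was detected after 20 min, and data were reported as relative luminescence units.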
# [9] = target: Nuclear receptor subfamily 1 group I member 2 (Homo sapiens) (UniProt O75469); experiment: CYP3A4 induction through human pregnane X receptor (PXR) by small molecules, qHTS assay (AID 1346984); also: nearly all actives have a fitted effect of over 40% in size
# Method in brief: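 DPX-2 HepG2 cells carrying a PXR response element and CYP3A4-promoter luciferase construct, treated with compounds 24 hr at 37C. Then P450-Glo CYP3A4 Luciferin-IPA substrate (3uM final) for 3 hr at 37C, One-Glo added, luminescence read.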
# [10] = target: Nuclear receptor subfamily 1 group I member 2 (Homo sapiens) (UniProt O75469); experiment: Human pregnane X receptor (PXR) activation by small molecules, qHTS assay (AID 1346985); also: nearly all actives have a fitted effect of over 40% in size
# Method in brief: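 DPX-2 cells (HepG2 co-transfected with a PXR response element and a CYP3A4-promoter luciferase construct) were seeded at 2,000 per well, rested 5 hr at 37C, then exposed to DMSO-dissolved compounds for 24 hr. Activation was read as luciferase luminescence.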
# Cytochrome P450 2D6 (Homo sapiens), sequence (P10635 whole entry, looked up): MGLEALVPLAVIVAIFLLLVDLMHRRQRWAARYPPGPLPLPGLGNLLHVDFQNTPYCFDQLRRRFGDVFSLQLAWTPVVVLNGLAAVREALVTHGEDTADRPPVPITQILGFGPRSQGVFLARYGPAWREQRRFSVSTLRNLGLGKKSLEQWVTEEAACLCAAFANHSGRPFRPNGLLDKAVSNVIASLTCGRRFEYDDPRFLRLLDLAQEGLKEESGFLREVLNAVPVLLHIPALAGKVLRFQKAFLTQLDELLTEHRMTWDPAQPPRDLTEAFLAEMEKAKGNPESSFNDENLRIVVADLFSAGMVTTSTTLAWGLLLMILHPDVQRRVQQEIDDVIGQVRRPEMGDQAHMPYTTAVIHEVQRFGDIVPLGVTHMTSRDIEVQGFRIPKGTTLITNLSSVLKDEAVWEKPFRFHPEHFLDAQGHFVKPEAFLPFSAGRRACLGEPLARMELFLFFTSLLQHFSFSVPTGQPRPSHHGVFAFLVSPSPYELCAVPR
# Nuclear receptor subfamily 1 group I member 2 (Homo sapiens), sequence (O75469 whole entry, looked up): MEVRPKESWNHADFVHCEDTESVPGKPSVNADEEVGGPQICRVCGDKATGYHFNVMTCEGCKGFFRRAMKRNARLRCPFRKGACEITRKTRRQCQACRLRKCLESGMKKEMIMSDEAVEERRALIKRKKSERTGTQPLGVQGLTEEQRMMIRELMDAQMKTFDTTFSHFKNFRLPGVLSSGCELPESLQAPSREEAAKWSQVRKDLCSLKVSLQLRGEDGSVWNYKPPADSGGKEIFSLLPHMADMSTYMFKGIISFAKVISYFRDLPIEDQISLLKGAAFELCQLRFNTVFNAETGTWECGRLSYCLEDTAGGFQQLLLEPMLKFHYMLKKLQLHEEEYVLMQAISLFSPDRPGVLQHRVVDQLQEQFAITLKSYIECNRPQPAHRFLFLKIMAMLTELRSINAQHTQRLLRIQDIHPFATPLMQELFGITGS
# Nuclear receptor subfamily 1 group I member 2 (Rattus norvegicus), sequence (Q9R1A7 whole entry, looked up): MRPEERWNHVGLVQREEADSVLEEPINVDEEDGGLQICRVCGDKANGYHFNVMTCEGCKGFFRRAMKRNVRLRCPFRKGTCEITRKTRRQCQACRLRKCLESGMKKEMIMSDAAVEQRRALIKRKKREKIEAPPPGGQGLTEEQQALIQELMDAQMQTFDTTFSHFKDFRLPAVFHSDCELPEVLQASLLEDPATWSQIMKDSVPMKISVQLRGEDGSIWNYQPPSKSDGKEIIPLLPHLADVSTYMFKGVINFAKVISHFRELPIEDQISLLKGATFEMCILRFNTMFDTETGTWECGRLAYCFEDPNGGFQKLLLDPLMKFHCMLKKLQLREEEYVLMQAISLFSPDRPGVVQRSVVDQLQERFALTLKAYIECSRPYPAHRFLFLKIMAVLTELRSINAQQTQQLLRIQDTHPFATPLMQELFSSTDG
structure (smiles),measurement,setting,value
NC(N)=NCCN1CCCCCCC1,"activity change, negative = cytotoxicity",[1],-0.749% [at 0.349 µM]
same,caspase activation,[2],-1.67% [at 0.349 µM]
same,"activity change, negative = cytotoxicity",[3],-1.24% [at 0.349 µM]
same,caspase-3/7 activation,[4],-0.223% [at 0.349 µM]
same,"activity change, negative = cytotoxicity",[5],-1.53% [at 0.349 µM]
same,max activation,[6],-2.81%
NS(=O)(=O)Cc1noc2ccccc12,Potency,[1],inactive
same,outcome,[2],inactive
same,Potency,[3],inactive
same,outcome,[4],inactive
same,Potency,[5],inactive
same,max activation,[6],-2.52%
CCCCS(=O)(=O)N[C@@H](Cc1ccc(OCCCCC2CCNCC2)cc1)C(=O)O,Potency,[1],inactive
same,outcome,[2],inactive
same,Potency,[3],inactive
same,outcome,[4],inactive
same,Potency,[5],inactive
same,Potency,[7],inactive
same,Potency,[8],inactive
CC1CCC(CO)CC1 (stereo not drawn),Potency,[1],inactive
same,outcome,[2],inactive
same,Potency,[3],inactive
same,outcome,[4],inactive
same,Potency,[5],inactive
same,Potency,[7],inactive
same,Potency,[8],inactive
CCCCCCC1CCC(=O)O1 (stereo not drawn),Potency,[1],inactive
same,outcome,[2],inactive
same,Potency,[3],inactive
same,outcome,[4],inactive
same,Potency,[5],inactive
same,Potency,[7],inactive
same,Potency,[8],inactive
CCCc1nn(C)c2c(=O)[nH]c(-c3cc(S(=O)(=O)N4CCN(C)CC4)ccc3OCC)nc12,Potency,[1],inactive
same,outcome,[2],inactive
same,Potency,[3],inactive
same,outcome,[4],inactive
same,Potency,[5],inactive
same,Potency,[8],inactive
C[C@H]1[C@H](NC(=O)/C(=N/OC(C)(C)C(=O)O)c2csc(N)n2)C(=O)N1S(=O)(=O)O (stereo in doubt),Potency,[1],inactive
same,outcome,[2],inactive
same,Potency,[3],inactive
same,outcome,[4],inactive
same,Potency,[5],inactive
same,max activation,[6],-2.74%
same,Potency,[8],inactive
CN1CCC(=C2c3ccccc3CCc3cccnc32)CC1,outcome,[2],inactive
same,Potency,[3],inactive
same,outcome,[4],inactive
same,Potency,[5],inactive
same,Potency,[7],inactive
CC(=O)O[C@@]12CO[C@@H]1C[C@H](O)[C@@]1(C)C(=O)[C@H](O)C3=C(C)[C@@H](OC(=O)[C@H](O)[C@@H](NC(=O)OC(C)(C)C)c4ccccc4)C[C@@](O)([C@@H](OC(=O)c4ccccc4)[C@H]21)C3(C)C,Potency,[1],inactive
same,Potency,[3],11.9 µM (active)
same,outcome,[4],inactive
same,Potency,[7],inactive
same,Potency,[8],38.9 µM (active)
C[N+](C)(CCOc1ccccc1)Cc1cccs1,Potency,[1],inactive
same,outcome,[2],inactive
same,Potency,[3],inactive
same,outcome,[4],inactive
same,Potency,[5],inactive
same,Potency,[8],0.195 µM (active)
O=C(O)CNC(=O)c1ccccc1,Potency,[1],inactive
same,outcome,[2],inactive
same,Potency,[3],inactive
same,outcome,[4],inactive
same,Potency,[5],inactive
same,max activation,[6],-5.13%
same,Potency,[9],inactive
same,Potency,[10],inactive
same,Potency,[8],inactive
CCCCOCCOC(=O)COc1cc(Cl)c(Cl)cc1Cl,outcome,[2],inactive
same,Potency,[3],inactive
same,outcome,[4],inactive
same,Potency,[5],inactive
same,Potency,[7],inactive
CC1=NN(c2cc(S(=O)(=O)O)ccc2Cl)C(=O)C1N=Nc1ccccc1 (stereo not drawn),Potency,[1],61.1 µM (active)
same,outcome,[2],inactive
same,Potency,[3],54.5 µM (active)
same,outcome,[4],inactive
same,Potency,[5],54.5 µM (active)
same,Potency,[8],inactive
CC(C)CCCO,Potency,[1],inactive
same,outcome,[2],inactive
same,outcome,[4],inactive
same,Potency,[5],inactive
same,Potency,[7],inactive
same,Potency,[8],inactive
